Out of some 1,300 compounds screened, about 290 (22%) were called active. These entries were drawn from the full list. Unmarked numbers belong to inactive results.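 How the source made its calls: active means inhibition above the mean of all tested compounds plus 3 SD (cut at about 19% in these data); inactive means the rest.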
The compounds below were run on VIM-2 metallo-beta-lactamase (Pseudomonas aeruginosa) (assay: VIM-2 inhibitors in FRET format, confirmation, artefact control for selective VIM-2 inhibitor project, biochemical, epi-absorbance artifact exclusion (AID 1857;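 further: 0% = VIM-2 plus DMSO and 100% = no enzyme wells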)). Conditions: purified VIM-2, CCF2 FRET substrate hydrolysis; at 5.6 µM; active compounds read high.
With Cn1c(-c2sccc2OCc2cccc(C(F)(F)F)c2)n[nH]c1=S the inhibition was 58.2% (active). Work on NC(=O)C1CCN(C(=O)COc2ccc3c4c(c(=O)oc3c2)CCC4)CC1 yielded an inhibition of -2.54%. For CCOCCCNc1c(CC)c(C)c(C#N)c2nc3ccccc3n12, the inhibition was 0.59%. With Cc1ccc2nc(C)c3c(c2c1)N(c1ccccc1)CC3 the inhibition was -1.46%. For Cn1c(=O)c2c(nc(N3CCOCC3)n2CCNC2=NCCC2)n(C)c1=O, the inhibition was 1.09%. Compound CCN(CC)CCOc1ccc2c(c1)C(=NNC(=O)c1ccccn1)c1cc(OCCN(CC)CC)ccc1-2 has an inhibition of 2.33%. Compound CCN1CCCC1CNC(=O)c1cc2c(=O)n(C)c3ccccc3c2n1C (configuration not stated) has an inhibition of -2.42%. For Cc1cc(-c2ccc(/C=N/n3cnnc3)o2)c([N+](=O)[O-])cc1C, the inhibition was -2.34%. CCOC(=O)N1CCN(C(=O)C2CCN(c3ncnc4c3sc3cccc(F)c34)CC2)CC1 was tested, and the inhibition was 1.58%. With CCc1cc(=O)oc2cc(C)cc(OCC(=O)N3CCC[C@@H]3C(=O)O)c12 the inhibition was 32.9% (active). COC(=O)c1ccc(-c2noc(CN(Cc3ccccn3)CC3CCCO3)n2)cc1 (configuration not stated) gave an inhibition of -11.9%. Work on O=c1[nH]c(-c2ccccc2)c(-c2ccccc2)[nH]1 yielded an inhibition of -3.81%. In the case of CC(=O)c1ccc(-c2ccc(Cn3c(C)nc4cc(N)c(C)nc43)cc2)cc1, the inhibition is reported as 42.1% (active). COc1ccc(Nc2cc(C)nc(-n3nc(C)cc3C)n2)cc1 gave an inhibition of -53.5%. For C=CCn1c(-c2ccccc2OCC)n[nH]c1=S, the inhibition was 40.4% (active). With CCN1CCN(C(=O)Cn2nc(C)n3c(cc4c(OC)cccc43)c2=O)CC1 the inhibition was 1.55%. Cc1cc([N+](=O)[O-])c(-c2ccc(/C=N/n3cnnc3)o2)cc1Cl gave an inhibition of -0.73%. With Cc1cc(C)c2nc3nc(C)cc(C)c3c(N)c2c1 the inhibition was -10.3%. Work on COc1cc(NC(=O)C2=C(C)OCCS2)c(Cl)cc1C(=O)NCCN1CCN(C)CC1 yielded an inhibition of 2.07%. In the case of CC(NS(=O)(=O)c1ccccc1)c1n[nH]c(=S)n1-c1ccccc1 (configuration not stated), the inhibition is reported as 38.4% (active). In the case of Cc1cc(NCc2ccco2)n2c(nc3ccccc32)c1C#N, the inhibition is reported as -12.9%. With COc1nc(N=C(N)N)nc2c(C)cccc12 the inhibition was -4.99%. For COc1ccc(Cc2nnc(NS(=O)(=O)Cc3ccccc3)s2)cc1, the inhibition was 29.2% (active). Compound O=C(NCCCN1CCOCC1)c1cnn2c(-c3ccccc3)cc(-c3ccccc3)nc12 has an inhibition of -2.83%. In the case of CCCc1ccc(OCCNC(=O)c2ccco2)cc1, the inhibition is reported as -1.44%. For CCOc1cc(/C=C2\SC(N3CCCCC3)=NC2=O)ccc1O, the inhibition was 1.41%. COc1cc(-c2nn3c(-c4cccc(C)c4)nnc3s2)cc(OC)c1OC was tested, and the inhibition was 22.2% (active). In the case of CC(C)(C)CC(=O)Nc1nnc(SCC(=O)NCc2cccs2)s1, the inhibition is reported as 45.5% (active). Work on CN1CCN(c2ccc(NC(=O)c3ccc4c(c3)[nH]c(=O)n4Cc3ccc(F)cc3)cc2)CC1 yielded an inhibition of -0.35%. Work on Cn1c2ccccc2c(=O)c2c(O)cccc21 yielded an inhibition of -1.24%. In the case of CCC1CCCCN1CCCNC(=O)c1cc2c(Cl)nc3ccccc3c2s1 (configuration not stated), the inhibition is reported as 3.62%. CCN1CCN(CCNC(=O)c2ccc3c(c2)NC(=O)/C(=C\c2ccc(OC)c(OC)c2)S3)CC1 was tested, and the inhibition was 31% (active). O=C(COc1cc2oc(=O)c3c(c2cc1Cl)CCC3)NCCCN1CCOCC1 was tested, and the inhibition was -0.64%. Compound COc1ccc(-c2nn3c(-c4ccccc4)nnc3s2)cc1OC has an inhibition of 1.85%. Work on Fc1ccc(-c2ccc(CNCc3ccccn3)o2)cc1Cl yielded an inhibition of -13.3%. Compound Cc1nc2ccccc2c2oc(C(=O)NCCCN3CCC(C)CC3)cc12 has an inhibition of 1.71%. Compound CN(C)CCNc1ccc(-c2n[nH]c(=O)c3ccccc23)cc1[N+](=O)[O-] has an inhibition of -1.97%. O=C1Nc2cc(C(=O)N3CCC(N4CCCCC4)CC3)ccc2S/C1=C\c1ccccc1 was tested, and the inhibition was 53.6% (active). Nc1nnc2c(C(F)(F)F)nc3ccccc3n12 was tested, and the inhibition was 2.08%. With Cc1cccn2c(=O)c(C=O)c(Nc3ccc(S(N)(=O)=O)cc3)nc12 the inhibition was 2.01%. O=C(NC(=S)Nc1ccccc1C(=O)O)c1ccc(-c2ccc(Br)cc2)o1 showed an inhibition of 11.2%. With Nc1cccc2c1C(=O)N(Cc1nnc(-c3ccccc3Br)o1)C2=O the inhibition was 29.6% (active). COC(=O)c1c(NC(=O)c2ccc(S(=O)(=O)N3CCOCC3)cc2)sc2c1CCN(C(C)C)C2 was tested, and the inhibition was 1.2%. CCOc1cc(/C=C2\SC(N3CCCC(C)C3)=NC2=O)ccc1O (configuration not stated) was tested, and the inhibition was -2.85%. Cc1ccc(Cl)cc1-c1ccc(/C=N/n2cnnc2)o1 showed an inhibition of -0.56%. Clc1cc(-c2ccc(/C=N/n3cnnc3)o2)ccc1Br was tested, and the inhibition was -1.55%. Compound CCN(CC)c1ccc2cc(C(N)=O)/c(=N\NC(=O)c3ccncc3)oc2c1 has an inhibition of 11.1%. CC1CCCC(C)N1CCCNC(=O)c1cc2c(=O)n(C)c3ccccc3c2n1C (configuration not stated) gave an inhibition of -7.42%. With CNC(=O)c1ccsc1NC(=O)c1ccc(S(=O)(=O)N2CCOCC2)cc1 the inhibition was 37.1% (active). Compound COc1ccc(CCn2c(=N)c(C(=O)NCC3CCCO3)cc3c(=O)n4cccc(C)c4nc32)cc1OC (configuration not stated) has an inhibition of -3.31%. For COc1ccc(/C=N/N(C)C2=NS(=O)(=O)c3ccccc32)cc1OC, the inhibition was -2.83%. COc1cc(/C=N/Nc2nn3cnnc3c3ccccc23)cc(OC)c1OC showed an inhibition of 0.17%.

Reference: PubChem BioAssay AID1857 (The Scripps Research Institute Molecular Screening Center, 2009)
